Data taken from PubChem BioAssay AID485314 (National Center for Advancing Translational Sciences (NCATS), 2010).
Values joined by “and” are separate entries in the source; they are usually repeats but may differ in a detail not shown here. Equal entries are not always repeated. Out of some 340,000 compounds screened, about 4,500 (1.3%) were called active. Inconclusive results (about 5%) are left out. Calls follow the shape of the dose curve; as a rule, active = well fitted inhibition curve with a large enough effect; inconclusive = small, poorly fitted or top-dose-only effect, or another doubt; inactive = no such curve, though single readings can be large or run the other way. Many of the other results were omitted from the sample, so actives are more common in it than they were. Where a structure was tested more than once in an assay, its records may differ in their call.

molecular target: DNA polymerase beta (Homo sapiens) (UniProt P06746); assay: qHTS Assay for Inhibitors of DNA Polymerase Beta; conditions: Pol beta primer extension/strand displacement, fluorescence kinetic; series mostly up to 114 µM; activity change, negative = inhibition: at the top concentration
How it was run: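 Preincubation: enzyme (10 nM) with compound, 15 min, RT. Reaction: substrate added to 50 nM final. Reads: 0 and 10 min. Analysis: normalized, Hill fit.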
% is scaled to controls: 0 for no effect and ±100 for the full control effect; potency is read from the fitted curve at half-maximal effect.

Activity change, negative = inhibition, inactive:
COc1ccc(-c2nc(SCC(=O)N3CCCCC3C)n[nH]2)cc1 (configuration not stated) 3.44%, O=C(O)c1ccc2c(c1)C(=O)N(NC(=O)c1ccc(O)cc1)C2=O 11.7%, COc1cccc(N2CCN(C(=O)CCCCCn3c(=O)[nH]c4ccccc4c3=O)CC2)c1 27.1%, COc1ccccc1N1CC(C(=O)Nc2nnc(SCC(=O)NC(C)C)s2)CC1=O (configuration not stated) 21.8%, Cc1ccc2onc(CC(=O)N3CCN(c4ccc(Cl)cc4)CC3)c2c1 -2.82%, C/C(=N\Nc1ncc(Cl)cc1Cl)c1cccs1 -23.8%, Cc1ccc(-c2cnc(NCc3ccc(C(C)C)cc3)n2C)cc1 4%, O=C(CC(c1cccs1)N1Cc2ccccc2C1=O)Nc1ccc(F)c(F)c1 (configuration not stated) -15.9%, Cc1cccc(C(C)C)c1NC(=O)C(NS(=O)(=O)c1cccc2nsnc12)c1ccccc1 (configuration not stated) 4.29%, CCCn1c2ccccc2c2cnn(CC(=O)N(C)c3ccccc3CC)c(=O)c21 0.302%, CCOc1ccc(C(=O)/C=C/c2cn(CC(O)CN3CCCCCC3)c3ccccc23)cc1 (configuration not stated) 6.41%, Cc1ccc(Cn2c(CNC(=O)Cc3cccc(C)c3)nc3cccnc32)cc1 12.8%, COc1ccc(OC)c2sc(N3CCN(C(=O)C4COc5ccccc5O4)CC3)nc12 (configuration not stated) 30.1%, CCc1ccccc1NC(=O)Cn1c(=O)n(-c2cccc(C)c2)c(=O)c2c1c1cc(OC)ccc1n2C 1.55%, COc1ccccc1NC(=O)C(=O)c1cc(C)n(-c2ccccc2F)c1C 4.34%, Cc1nn(-c2ccc(N3CCCCC3)nn2)c(C)c1CCC(=O)NCc1ccc(F)cc1 -15.3%, CC(C)c1ccc(NC(=O)Cn2ncc3ccccc32)cc1 31.7%, O=c1cc(C(F)(F)F)[nH]c(=O)n1C1CCCCC1 5.99%, CCc1cc2c(-c3ccccc3)cc(=O)oc2c2c1OCN(Cc1ccc(C)cc1)C2 -8.79%, CCCc1nc2sc3c(c2c(=O)n1NC(=O)CCCl)CCCC3 -2.23%, Cc1ccccc1C(=O)Nc1nnc(S(=O)(=O)N(C)c2ccc(Cl)cc2)s1 7.24%, CC(C)(C)OC(=O)N1CCC(c2c(C(=O)Nc3ccc4c(c3)OCO4)cnn2-c2ccccc2)CC1 -11.1%, CCc1nnc(SCC(=O)Nc2cc(OC)ccc2OC)nc1CC 23.5%, CC(=O)Nc1ccc(S(=O)(=O)N2CCN(c3ccccc3)CC2)cc1 10.6%, COc1cc(C(=O)N2CCN(c3ccc(Nc4ccc(C)cc4)nn3)CC2)cc(OC)c1OC 11.6%, COc1ccc(Cl)cc1NC(=O)c1cccc(N2C(=O)C3CC=CCC3C2=O)c1 (configuration not stated) 28.5%, Cc1nnc(SCC(=O)Nn2cnnc2)s1 -9.11%, Cc1cc(C)cc(NS(=O)(=O)c2ccc3[nH]cc(C(=O)N4CCCCC4)c(=O)c3c2)c1 -3.39%, COc1cc(/C=C2/C(=O)NN(c3cccc(Cl)c3)C2=O)cc(Br)c1O -5.39%, O=S(=O)(c1ccc2nc(NCc3ccccc3Cl)ccc2c1)N1CCCCC1 6.35%, CCC(=O)Nc1cccc(C(=O)OCc2cc(=O)n3nc(CC)sc3n2)c1 -0.24%, CCn1c(SCC(=O)NCc2ccco2)nnc1-c1ccc(N)cc1 3.21%, Cc1ccc(-c2nnc(SCC(=O)NCc3ccccc3)nc2-c2ccc(C)cc2)cc1 -19.3%, CCOc1ccc(S(=O)(=O)Nc2ccc3oc4c(c3c2)CC(C)CC4)cc1 (configuration not stated) -14.6%, CCn1c2c(c(=O)n3ncc(C(=O)N4CCN(c5ccccc5)CC4)c13)CN(Cc1ccc(OC)cc1)CC2 1.91%, Cc1cc(=O)oc2ccc(OCC(=O)O)cc12 -0.812%, NC(=O)c1ccc(NC(=O)COC(=O)c2ccc([N+](=O)[O-])cc2)cc1 0.237%, COC(=O)c1ccccc1NS(=O)(=O)c1ccc2c(c1)CCCN2C(C)=O 29%, CCC1=Nc2cc(C(=O)NCC(C)c3ccccc3)ccc2Sc2ccc(C)cc21 (configuration not stated) -9.44%, COCCCNC(=O)c1ccc(NC(=O)c2nsc3ccccc23)cc1 -0.898%, CCc1ccc(NC(=O)Cn2nnc(C(=O)NCc3ccc(OC)cc3)c2N)cc1 31.3%, Cc1nn(-c2ccccc2)c(-n2cccc2)c1C(=O)O -15.2%, Cc1cccc(N2CCN(C(=O)CCSCc3ccccc3F)CC2)c1C -1.73%, CCOC(=O)c1ccc(NC(=O)c2c(NCc3cccs3)sc3c2CCCC3)cc1 1.84%, Nc1ccc(-c2sc(N)nc2-c2ccccc2)cc1 23.9%, COc1ccc(OCC(=O)Nc2ccc(NC(=O)c3ccco3)c(C)c2)cc1 4.19%, CCCCNC(=O)c1c[nH]c2ccc(S(=O)(=O)Nc3ccc(OCC)cc3)cc2c1=O -18.1%, CC(C)(C)c1ccc(C(=O)NCC(c2ccc(Cl)cc2)N2CCOCC2)cc1 (configuration not stated) -0.477%, COCCCn1c(SCC(=O)NC2CCCC2)nnc1-c1ccccc1 56.4%, COc1cc(OC)c(OC)cc1/C=C/c1nc2ccccc2c(=O)n1-c1ccc(Br)c(C)c1 22.7%, O=C(NCc1ccccc1Cl)c1cccn1-c1nnc(N2CCCCC2)s1 -19.8%, CCN1CCN(C(c2ccc(C)cc2)c2c(O)cc(C)n(Cc3ccco3)c2=O)CC1 (configuration not stated) -20%, Cc1cccc(C(=O)c2cccc(C)c2)c1 10.4%, Cn1cc(S(=O)(=O)N2CCCCCC2)cc1C(=O)N1CCN(c2ccc(F)cc2)CC1 3.17%, Cc1c(C(=O)Nc2cccc(Cl)c2)oc2ccc(S(=O)(=O)N3CCOCC3)cc12 1.9%, COc1cccc(CNC(=O)Cc2csc3nc(-c4ccccc4)cn23)c1 0.953%, CCCn1ccc2c(OCC(=O)NCc3ccc(F)cc3)cccc2c1=O -9.24%, Cc1ccc(C2CCN(C(=O)c3cnn(-c4ccccc4Cl)c3C3CCN(C(=O)OC(C)(C)C)CC3)C2)cc1 (configuration not stated) 2.89%, CC1=Nc2cc(C(=O)NCc3ccc(C)cc3)ccc2Sc2ccc(Cl)cc21 8.49%, CCNC(=S)N1CCC(c2nc3cc(C)c(C)cc3[nH]2)CC1 37.3%, CCn1cc(C(=O)NCc2ccccc2)c(=O)c2cc(S(=O)(=O)N3CCCCC3)ccc21 8.9%, Cc1cccc(C(=O)OCC(=O)Nc2ccc(F)cc2)c1 -11.2%, CCOc1ccc(NC(=O)c2cc(S(=O)(=O)N3CCCC3)c[nH]2)cc1 2.74%, O=C(CSc1nnc2scc(-c3ccc(F)cc3)n12)NCc1ccco1 11.6%, CCOC(=O)C1CCN(c2csc3ccc(C)cc3c2=O)CC1 38.3%, Cc1ccccc1-c1nc(CS(=O)(=O)CC(=O)Nc2cc(Cl)cc(Cl)c2)c(C)o1 0.293%, Cc1ccc(OCC(=O)OCc2cc(=O)n3nc(C4CC4)sc3n2)cc1 -1.49%, CN(C(=O)c1ccc2c(c1)N(Cc1cccc(Cl)c1)C(=O)c1ccccc1S2=O)C1CCCCC1 (configuration not stated) 4.04%, COc1ccc(CNC(=O)c2ccc(NC(=O)N3CC4CCCN4c4ccccc43)cc2)cc1 (configuration not stated) 1.31%, CCOc1ccc(Nc2c(S(=O)(=O)c3ccccc3)cnc3ccccc23)cc1 -23.2%, Cc1cc(C)c(OCC(=O)N/N=C/c2ccco2)c(C)c1 3.54%, Cn1nc(-c2ccccc2)c(-c2ccccc2)c(C(=O)Nc2ccc(S(N)(=O)=O)cc2)c1=O -0.58%, Cc1ccc2nc(/C(C#N)=C/c3ccccc3F)[nH]c2c1 0.138%, O=C(O)CCC(=O)N(Cc1ccccc1)Cc1ccccc1 -17.8%, COc1ccccc1-c1ccnc2[nH]n(-c3ccccc3)c(=O)c12 -9.8%, COc1ccccc1/C=C/c1nc(C#N)c(NC(C)c2ccccc2)o1 (configuration not stated) 17.7%, CCC(=O)N1CCc2cc(S(=O)(=O)NC(C(=O)Nc3ccc(C(C)=O)cc3)C(C)C)ccc21 (configuration not stated) 41.1%, COC(=O)c1ccc(C2C(C(=O)Nc3ccccc3)=C(C)Nc3nc4ccccc4n32)cc1 (configuration not stated) -9.73%

Potency, active:
C#Cc1ccc([C@@H]2C=C(C(=O)O)O[C@H](OCCCCO)C2)cc1 28.2 µM, COCCNC(=O)Nc1ccc2nc(-c3ccco3)c(-c3ccco3)nc2c1 2.24 µM, CSc1nnc(SCc2nc3sc(C(=O)O)c(C)c3c(=O)[nH]2)s1 6.31 µM, CCOC(=O)c1ccc(NC(=O)CNC(=O)c2ccco2)cc1 56.2 µM, Nc1c(Cl)cc(S(N)(=O)=O)cc1S(N)(=O)=O 25.1 µM, CC(Nc1ccc(-c2nc(-c3ccco3)no2)cc1[N+](=O)[O-])c1ccccc1 (configuration not stated) 20 µM, Cc1c(CC(=O)N2CCN(C(=O)C3COc4ccccc4O3)CC2)c(=O)oc2c(O)c(O)ccc12 (configuration not stated) 0.794 µM, O=C(NCc1ccccn1)c1ccc2nc(-c3ccco3)c(-c3ccco3)nc2c1 3.16 µM, Cc1ccc(-n2nc3ccc(NC(=O)/C=C/c4ccco4)cc3n2)cc1C 44.7 µM, Cn1c(NN)nc2sc3c(c2c1=O)CCC3 89.1 µM, O=C(N/N=C/c1ccco1)c1ccc(C(=O)N/N=C/c2ccco2)o1 17.8 µM, Cc1nnc(NC(=O)/C=C/c2ccco2)s1 31.6 µM, COc1c(O)cc2oc(-c3ccc(O)c(O)c3)cc(=O)c2c1O 6.31 µM, Cc1cccc(N2CCN(S(=O)(=O)c3ccc4[nH]c(=O)c(=O)[nH]c4c3)CC2C)c1 (configuration not stated) 25.1 µM, COc1ccc(OCC(=O)Nc2nnc(-c3ccco3)s2)cc1 17.8 µM, C[N+](C)(CCCCCC[N+](C)(C)CCCN1C(=O)c2cccc3cccc(c23)C1=O)CCCN1C(=O)c2cccc3cccc(c23)C1=O 2.38 µM, O=c1/c(=C/c2ccc(CNS(=O)(=O)c3ccccc3)o2)sc2n1CCN=2 50.1 µM, COc1ccccc1C(=O)OCc1cc(=O)n2nc(-c3cccs3)sc2n1 17.8 µM

Potency, inactive and 25.1 µM (active):
CO/N=C(\C(=O)N[C@@H]1C(=O)N2C(C(=O)O)=C(COC(C)=O)CS[C@H]12)c1csc(N)n1 (stereo in doubt)
